Structures are written as SMILES. Activity calls are given as the source filed them. The calls were made as follows: active = hit-call score of the fitted dose curve at least 0.9, where 1 is the maximum; inactive = score below 0.9.

Read-out in test [1]: Transforming growth factor beta 1 (TGFb1), TGFB1 (gene 7040)
The test can be described thus: BSK_KF3CT_TGFb1: BioMAP Diversity Plus: KF3CT Assay for Transforming growth factor beta 1 (TGFb1) Biomarker Activity (AID 2283072). The settings on record: primary human keratinocytes with fibroblasts; actives raise or lower the signal. The method in brief: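 KF3CT co-culture (keratinocytes + fibroblasts), 24 h exposure → TGF-b1 ELISA → bidirectional fit, DMSO = baseline. Parallel SRB total-protein staining (0.1% SRB, 10% TCA fixation, 560 nm) for cytotoxicity.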

Read-out in test [2]: C-C motif chemokine 2 (Homo sapiens) (UniProt P13500)
In words: BSK_KF3CT_MCP1: BioMAP Diversity Plus: KF3CT Assay for Monocyte Chemoattractant Protein 1 (MCP1/CCL2) Biomarker Activity (AID 2283073). The note with it: primary human keratinocytes with fibroblasts; actives raise or lower the signal. The method in brief: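 KF3CT skin co-culture (keratinocytes/foreskin fibroblasts), 24 h post-dose; MCP-1 by ELISA; gain/loss of signal fit bidirectionally vs DMSO baseline.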

Read-out in test [3]: Matrix Metallopeptidase 9 (MMP9), MMP9 (gene 4318)
In words: BSK_KF3CT_MMP9: BioMAP Diversity Plus: KF3CT Assay for Matrix Metallopeptidase 9 (MMP9) Biomarker Activity (AID 2283074).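 As to AC50: MMP9 protein level quantified by ELISA in the co-culture.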 The note with it: primary human keratinocytes with fibroblasts; actives raise or lower the signal. The gist of the method:
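Values come from bidirectional fitting relative to DMSO of MMP-9 levels, which were measured by ELISA. Measurements were taken 24 h after chemical dosing of a keratinocyte and foreskin fibroblast co-culture.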

Read-out in test [4]: urokinase plasminogen activator (uPA), PLAU (gene 5328)
In words: BSK_KF3CT_uPA: BioMAP Diversity Plus: KF3CT Assay for urokinase plasminogen activator (uPA) Biomarker Activity (AID 2283075). The settings on record: primary human keratinocytes with fibroblasts; actives raise or lower the signal. The method in brief:
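Values derive from bidirectional fitting against DMSO controls. Keratinocyte/foreskin fibroblast co-cultures received chemical; 24 h later uPA was detected by ELISA, with SRB total-protein staining in parallel wells for overt cytotoxicity.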

Read-out in a further test: CD40, CD40 (gene 958)
In words: BSK_LPS_CD40: BioMAP Diversity Plus: LPS Assay for CD40 Biomarker Activity (AID 2283076). The note with it: primary human HUVEC with PBMC; actives raise or lower the signal. The method in brief: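 ELISA readout of CD40 in HUVEC/PBMC co-culture (BSK_LPS system), 24 h post-dosing; bidirectional curve fit, DMSO baseline; parallel SRB total-protein staining for cytotoxicity.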

Read-out in test [5]: E-selectin (Homo sapiens) (UniProt P16581)
In words: BSK_LPS_Eselectin: BioMAP Diversity Plus: LPS Assay for Eselectin Biomarker Activity (AID 2283077). The settings on record: primary human HUVEC with PBMC; actives raise or lower the signal. The method in brief: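 ELISA readout of E-selectin, 24 h post-dose, HUVEC + PBMC co-culture (LPS system). Gain or loss of signal vs DMSO baseline, bidirectional fit.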

Read-out in test [6]: Interleukin-8 (IL8), CXCL8 (gene 3576)
The test can be described thus: BSK_LPS_IL8: BioMAP Diversity Plus: LPS Assay for Interleukin-8 (IL8) Biomarker Activity (AID 2283078). The note with it: primary human HUVEC with PBMC; actives raise or lower the signal. The gist of the method:
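HUVEC + PBMC co-culture, LPS-activated; test chemicals dosed, IL-8 read by ELISA at 24 h. Bidirectional curve fit vs DMSO baseline (gain or loss of signal).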

Test [7] in a line: BSK_LPS_SRB: Viability Assessment in the BioMAP Diversity Plus: LPS Assay (AID 2283079).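 Also: total protein by sulforhodamine B absorbance as a cytotoxicity measure; measured one day after compound addition; fitted in both directions against DMSO so loss or gain of signal counts.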 The settings on record: primary human HUVEC with PBMC. The method in brief: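 HUVEC + PBMC co-culture, LPS-stimulated; compound 24 h. 10% TCA fix, 0.1% SRB stain, A560. Bidirectional fit vs DMSO.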
Read-out in test [8]: Interleukin-1 alpha (IL1a), IL1A (gene 3552)
In words: BSK_LPS_IL1a: BioMAP Diversity Plus: LPS Assay for Interleukin-1 alpha (IL1a) Biomarker Activity (AID 2283080). The settings on record: primary human HUVEC with PBMC; actives raise or lower the signal. The gist of the method:
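HUVEC/PBMC co-culture, LPS system; 24 h after dosing; IL-1a by ELISA; gain or loss of signal fitted bidirectionally vs DMSO baseline.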

Read-out in test [9]: Monocyte Chemoattractant Protein-1 (MCP1), CCL2 (gene 6347)
The test can be described thus: BSK_LPS_MCP1: BioMAP Diversity Plus: LPS Assay for Monocyte Chemoattractant Protein-1 (MCP1) Biomarker Activity (AID 2283081).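 As to AC50: secreted MCP-1 protein quantified by ELISA in culture supernatant.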 The settings on record: primary human HUVEC with PBMC; actives raise or lower the signal. The method in brief: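 ELISA read-out of MCP-1 after 24 h chemical dosing of a human umbilical vein endothelial cell/peripheral blood mononuclear cell co-culture stimulated with LPS. Gain or loss of signal fitted relative to DMSO controls.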

Sequence of E-selectin (Homo sapiens) (P16581 whole entry, looked up): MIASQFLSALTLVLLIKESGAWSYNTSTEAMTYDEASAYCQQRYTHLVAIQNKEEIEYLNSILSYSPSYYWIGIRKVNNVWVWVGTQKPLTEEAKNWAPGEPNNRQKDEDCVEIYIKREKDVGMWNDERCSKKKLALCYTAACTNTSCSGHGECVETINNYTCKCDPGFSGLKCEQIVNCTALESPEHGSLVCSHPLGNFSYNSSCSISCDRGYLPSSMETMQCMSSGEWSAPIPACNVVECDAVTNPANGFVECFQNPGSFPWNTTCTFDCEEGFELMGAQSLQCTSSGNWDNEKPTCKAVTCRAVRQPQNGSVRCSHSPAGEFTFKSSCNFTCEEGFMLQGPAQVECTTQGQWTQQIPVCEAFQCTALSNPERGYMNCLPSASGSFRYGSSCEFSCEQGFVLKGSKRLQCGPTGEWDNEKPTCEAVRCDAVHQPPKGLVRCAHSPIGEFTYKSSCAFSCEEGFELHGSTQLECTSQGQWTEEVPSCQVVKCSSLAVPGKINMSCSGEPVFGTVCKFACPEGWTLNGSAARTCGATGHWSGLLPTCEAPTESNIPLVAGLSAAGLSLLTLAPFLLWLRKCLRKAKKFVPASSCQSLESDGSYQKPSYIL

The term AC50 denotes the concentration giving half of the maximal activity seen. As for `O=C(O)C1C2CCC(O2)C1C(=O)O` (stereo not given), the outcome in test [1] is “inactive”; in test [2], “inactive”; in test [4] it was “inactive”; with CD40, CD40 (gene 958), “inactive”; in test [5], “inactive”; in test [6], “inactive”. Also, the result in test [9] was inactive. The half-maximal activity concentration (AC50) in test [3] is 28.7 µM (active); in test [7], 18.6 µM (active); in [8] it was 18.6 µM (active).
Consider `O=C(N[C@H](c1ccccc1)[C@@H]1CN2CCC1CC2)c1c(Cl)ccc(C(F)(F)F)c1Cl`, for which the half-maximal activity concentration (AC50) in test [1] is 48.7 µM (active); in test [3], 41.7 µM (active); in test [4], 42.7 µM (active); with CD40, CD40 (gene 958) it was 19.5 µM (active); in test [6], 7.76 µM (active); in test [7] it was 29.7 µM (active). The result in test [2], in [5], in test [8] and in test [9] was inactive.
Regarding `N#CC(Br)(Br)C(N)=O`, the outcome in [1] was “inactive”; in [2] it was “inactive”; in [3] it was “inactive”; in [4], “inactive”; in the test with CD40, CD40 (gene 958) it was “inactive”; in [5] it was “inactive”. For the same molecule, the outcome in test [6], in test [7], in test [8] and in test [9] was inactive.
`C[C@]12C=CC3=C4CCC(=O)C=C4CC[C@H]3[C@@H]1CC[C@@H]2O`: the result in test [1], in test [2], in test [3], in test [4], in test [6] and in [7] was inactive. For the same molecule, the outcome in test [8] and in test [9] was inactive. Also, the half-maximal activity concentration (AC50) with CD40, CD40 (gene 958) was 20 µM (active); in [5], 4.37 µM (active).
Turning to `COc1cc(C=O)cc2c1[C@H](COC(N)=O)[C@]1(OC(C)=O)ON2C[C@H]2[C@@H]1N2C(C)=O`, the half-maximal activity concentration (AC50) in test [1] was 2.21 µM (active); in test [2] it was 1.1 µM (active); in [3], 2.07 µM (active); in test [4] it was 11.4 µM (active); with CD40, CD40 (gene 958), 20 µM (active); in test [5] it was 10.6 µM (active). The AC50 in test [6] was 13.3 µM (active); in test [7] it was 6.69 µM (active); in test [8], 19.7 µM (active); in test [9], 5.86 µM (active).
Consider `c1ccc(N=Nc2ccccc2)cc1`, for which the outcome is “inactive” in [1]; “inactive” in [2]; “inactive” in test [3]; “inactive” in [4]; “inactive” with CD40, CD40 (gene 958); “inactive” in test [5]. In addition, the result in test [6], in test [7], in test [8] and in test [9] was inactive.
In the case of `Nc1ccc([N+](=O)[O-])cc1`, the outcome in [1] is “inactive”; in test [2], “inactive”; in [3] it was “inactive”; in test [4], “inactive”; in the test with CD40, CD40 (gene 958) it was “inactive”; in test [5] it was “inactive”. Moreover, the outcome in test [6], in test [7], in [8] and in [9] was inactive.
On to `COC(=O)Nc1nc2ccccc2[nH]1`, for which the outcome in test [1] was “inactive”; in test [2], “inactive”; in test [3] it was “inactive”; in test [4], “inactive”; with CD40, CD40 (gene 958), “inactive”; in test [5] it was “inactive”. Besides, the result in test [6], in test [8] and in [9] was inactive. The half-maximal activity concentration (AC50) in test [7] was 10.5 µM (active).
As for `Nc1ccc(N=Nc2ccccc2)cc1`, the outcome in [1] is “inactive”; in [2], “inactive”; in test [4], “inactive”; in the test with CD40, CD40 (gene 958) it was “inactive”; in test [5], “inactive”; in test [6] it was “inactive”. For the same molecule, the outcome in test [7], in test [8] and in test [9] was inactive. Further, in test [3], the concentration at half-maximal activity (AC50) was 20 µM (active).
As for `CCCCC(CC)COC(=O)c1ccc(C(=O)OCC(CC)CCCC)c(C(=O)OCC(CC)CCCC)c1` (stereo not given), the outcome in test [1] was “inactive”; in test [2], “inactive”; in test [3], “inactive”; in [4] it was “inactive”; with CD40, CD40 (gene 958) it was “inactive”; in test [5], “inactive”. In addition, the outcome in [6], in [7], in [8] and in test [9] was inactive.
